Measured values reported in paper PMC5540273 (PLoS ONE, 2017).

Tests used:
Settings in all cases: concentration: 1 μM, replicates: in singlicate; n = 1
CDKL5 = system: CDKL5
CHEK1 = system: CHEK1
CHEK2 = system: CHEK2
CIT = system: CIT
CLK1 = system: CLK1
CLK2 = system: CLK2
CLK3 = system: CLK3
CLK4 = system: CLK4
CSF1R-autoinhibited = system: CSF1R-autoinhibited
CSF1R = system: CSF1R
CSK = system: CSK
CSNK1A1L = system: CSNK1A1L
CSNK1A1 = system: CSNK1A1
CSNK1D = system: CSNK1D
CSNK1E = system: CSNK1E
CSNK1G1 = system: CSNK1G1
CSNK1G2 = system: CSNK1G2
CSNK1G3 = system: CSNK1G3
CSNK2A1 = system: CSNK2A1
CSNK2A2 = system: CSNK2A2
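Further: KINOMEscan kinase panel screen.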

SMILES	%Inh (CDKL5) [%]	%Inh (CHEK1) [%]	%Inh (CHEK2) [%]	%Inh (CIT) [%]	%Inh (CLK1) [%]	%Inh (CLK2) [%]	%Inh (CLK3) [%]	%Inh (CLK4) [%]	%Inh (CSF1R-autoinhibited) [%]	%Inh (CSF1R) [%]	%Inh (CSK) [%]	%Inh (CSNK1A1L) [%]	%Inh (CSNK1A1) [%]	%Inh (CSNK1D) [%]	%Inh (CSNK1E) [%]	%Inh (CSNK1G1) [%]	%Inh (CSNK1G2) [%]	%Inh (CSNK1G3) [%]	%Inh (CSNK2A1) [%]	%Inh (CSNK2A2) [%]
Cc1ccc(NC(=O)Nc2ccc(Cl)c(C(F)(F)F)c2)cc1-c1ccc(C(=O)Nc2ccncc2)cc1 [GSK1398470]	6	0	0	90.6	14	3	0	24	0	30	0	9	22	7	7	11	24	21	21	0
Fc1ccc(-c2nc3n(c2-c2ccncc2)CCS3)cc1 [GI98581]	0	0	0	92.9	28	0	0	9	0	0	0	30	84	95.3	98.2	14	17	32	10	6
Cc1ccc(NC(=O)Nc2ccccc2F)cc1-c1ccc(C(=O)Nc2ccncc2)cc1 [GSK1398477]	18	5	0	89	16	0	3	40	0	85	0	20	0	12	16	18	32	28	19	18
COc1cccc(C2=C(Nc3cc(Cl)c(O)c(Cl)c3)C(=O)NC2=O)c1 [SB-390767]	0	100	0	7	46	0	14	15	0	0	0	5	0	13	24	100	0	25	0	0
CNc1cc(-c2ccc3c(N)n[nH]c3c2)nc(N)n1 [GSK2224810]	0	0	84	9	90.2	80	18	89	5	3	4	0	8	9	12	7	0	28	19	22
COc1ccc(CSc2nnc(-c3ccc4ncsc4c3)o2)cc1C(F)(F)F	8	1	17	9	90.5	39	0	83	0	1	0	0	0	0	0	0	0	0	0	2
O=C1NC(=O)C(c2ccc(Cl)cc2)=C1Nc1ccc(O)cc1 [SB-340867]	0	0	0	0	51	65	0	29	0	0	0	2	0	0	0	0	0	32	0	0
CNc1nc(-c2ccc3c(N)n[nH]c3c2)cc(N2C[C@@H](C(=O)NC3CCCCC3)OC[C@H]2C)n1 [GSK2375584]	1	7	27	0	21	0	0	20	37	2	1	16	66	41	38	2	4	26	1	8
COc1cccc(NC(=O)Nc2ccc(C)c(-c3ccc(C(=O)Nc4ccncc4)cc3)c2)c1 [GSK1398474]	0	7	0	94.8	29	0	65	5	0	86	0	0	0	31	42	8	25	34	0	10
CNc1nc(-c2ccc3c(N)n[nH]c3c2)cc(N2C[C@@H](C(=O)Nc3ccccc3)CC[C@H]2C)n1 [GSK2298859]	1	0	11	89	33	68	6	43	0	2	0	6	0	15	36	16	0	28	2	3
Cc1ccc(NC(=O)Nc2ccccc2)cc1-c1ccc(C(=O)Nc2ccncc2)cc1 [GSK1398471]	11	0	0	93	20	0	7	14	0	84	2	0	0	13	24	11	13	29	6	7
COc1ccc2cc(-c3nc(-c4ccccc4C(C)C)[nH]c3-c3ccncc3)ccc2c1 [SB-660566]	37	4	0	28	12	0	0	0	0	8	0	20	0	22	34	10	0	0	0	2
CC(=O)c1c(C)c2cnc(Nc3ccn(C)n3)nc2n(C2CCCC2)c1=O	0	0	0	4	19	16	0	9	12	0	1	0	3	0	0	0	0	16	56	50
CCCCc1nn2ncccc2c1-c1ccnc(NC2CC2)n1 [GW684374]	0	0	3	25	40	26	90.7	0	0	7	2	0	18	90.1	92.4	0	0	25	0	5
Cc1ccccc1Cn1ccn2c(=O)cc(N3CCOCC3)nc12 [GSK2269905]	3	0	0	3	48	0	28	30	0	26	0	0	0	4	28	0	0	22	0	0
NS(=O)(=O)c1cccc(N/C=C2\C(=O)Nc3ccc(S(=O)(=O)Cc4c(Cl)cccc4Cl)cc32)c1 [GSK398099]	0	6	0	22	43	33	4	0	0	3	0	11	0	12	18	12	0	28	0	19
Cn1cncc1-c1cc2c(Nc3ccc(OCc4ccccc4)cc3)ncnc2cn1 [GW281179]	1	2	0	6	17	0	0	14	0	0	4	4	0	19	24	9	0	24	0	9
COC(=O)c1cccc(NC(=O)NC2CCN(c3ccnc(Nc4ccc(OC)cc4)n3)C2)c1 (stereo not drawn) [GSK1379746]	0	0	0	0	21	100	0	24	28	0	0	0	0	21	35	0	0	26	0	0
Cc1ccccc1-c1cc(-c2c[nH]nc2-c2ccccn2)ccn1 [GW680061]	0	85	4	24	15	0	0	15	10	3	0	7	12	24	16	2	0	1	13	0
COc1ccc(CSc2nnc(-c3ccc4c(c3)CCO4)o2)cc1	0	0	0	0	64	28	0	81	10	0	0	3	0	0	0	0	0	0	0	0
Cn1cnc2c(N)ncnc21 [SKF-97623]	0	0	24	1	6	0	2	0	41	0	0	22	1	0	8	0	70	0	0	0
